DT40 TDP1 no CPT: qHTS for Inhibitors of human tyrosyl-DNA phosphodiesterase 1 (TDP1): qHTS in cells in absence of CPT; Potency, µM (series often up to 46.2 µM), for inactives: at the top dose activity change, negative = growth inhibition, actives largely listed as inhibitors; AID 686978, 2013; 420,000 compounds, 15% hits; DT40 Tdp1-/- hTDP1 cells, no CPT, ATP luminescence, 48 h; further: potency means the concentration at half of the fitted maximal effect; nearly all actives have a fitted effect of over 55% in size
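A cellular qHTS used chicken DT40 cells lacking endogenous Tdp1 but carrying stably transfected human TDP1. Compounds were applied without camptothecin, and cell growth kinetics were judged by ATP-dependent luminescence after ≥48 hr.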
HT1080 IDH1KD tx: HT-1080 IDH1 knockdown cell toxicity (counter line); HT-1080 IDH1 knockdown viability, ATP luminescence, 48 h; Potency, µM (titrated, usually from 46.1 µM), for inactives: top-dose activity, negative = toxicity, most hits filed as cytotoxic; 360,000 compounds, 2% hits; AID 686971;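 further: potency means the concentration at half of the fitted maximal effect; 0% = DMSO wells and -100% = cell-free medium wells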
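Viability of IDH1-knockdown HT-1080 fibrosarcoma cells was assessed by CellTiter-Glo after 48 h at 37 °C with titrated compound; concentration-effect curves were classified by fit quality and response size.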
IL-1B inflam inh: inflammasome signaling inhibition, IL-1 beta readout; AID 743279; activity change, % at 57.5 µM; THP-1 LPS/ATP IL-1B secretion, AlphaLISA, 16 h; hits give low values; 360,000 compounds, 4.7% hits; in the data active means activity change below about -50%; inconclusive means mostly about -30% to -49%
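Secreted IL-1B measured by AlphaLISA bead assay after 16 h compound exposure of THP-1 cells; compounds (final up to 57.5 uM) added 1 h before LPS (250 ng/mL) and ATP (1.25 mM) stimulation; lower signal means less secretion.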
HT1080NT lethal: kills 2HG-producing HT-1080-NT fibrosarcoma cells; Potency, µM (titrated, usually from 46.1 µM), for inactives: at the top dose activity, negative = less viability, most hits filed as cytotoxic; AID 686970; HT-1080-NT fibrosarcoma viability, CellTiter-Glo ATP luminescence, 48 h; 360,000 compounds, 1.6% hits;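 further: NT is the 2HG producing partner of a matched IDH1 knockdown line; potency means the concentration at half of the fitted maximal effect; 0% = DMSO-treated cells and -100% = media-only wells without cells; nearly all actives have a fitted effect of over 55% in size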
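Viability of the 2HG-overproducing fibrosarcoma line after 48 hours of compound exposure at 37 degrees C was determined by luminescence with CellTiter-Glo, and concentration-effect curves were then fitted and categorized.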
TDP1 cell CPT: DT40-hTDP1 cell growth loss with CPT; chicken DT40 Tdp1-/-;hTDP1 cells + 20 nM CPT, ATP luminescence, 48 h; Potency, µM (series often up to 46.2 µM), for inactives: top-dose activity change, negative = growth inhibition, usual class: inhibitors; 420,000 compounds, 12% hits; AID 686979; further: potency means the concentration at half of the fitted maximal effect; nearly all actives have a fitted effect of over 55% in size
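Chicken DT40 Tdp1-/- cells stably complemented with human TDP1 were seeded at 400 cells/well in medium containing 20 nM camptothecin, exposed to pin-transferred compounds, and grown at 37 °C for at least 48 hr. Viability was read as ATP luminescence.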
An asterisk follows results filed as active; ? = inconclusive; . = not tested or not shown; [ ] = remark or other dose. This is a sample that favours compounds with a hit; in the whole collection about 19% have one here. Unless noted, the call rests on the fitted dose curve; in most records, active means well fitted curve in the direction sought with a large enough effect; inconclusive means small, poorly fitted or top-dose-only effect, or another doubt; inactive means no such curve, though single readings can be large; an effect the other way counts as inactive or inconclusive. Unless noted, on the % scale 0 is the no-effect control and ±100 the full control effect.

SMILES	DT40 TDP1 no CPT	HT1080 IDH1KD tx	IL-1B inflam inh	HT1080NT lethal	TDP1 cell CPT
Cc1[nH]n(C(N)=S)c(=O)c1N=Nc1ccc2ccccc2c1	?	-7%	22	-2%	?
Cc1cccn2c(=O)c3cc(S(=O)(=O)c4ccc(F)cc4)c(=N)n(Cc4ccco4)c3nc12	?	23µM*	-80*	?	?
c1ccc2c(Nc3ccc(N4CCOCC4)cc3)nc(N3CCOCC3)nc2c1	21µM*	?	-70*	?	?
Cc1nc(CCNC(=O)Cc2ccc(F)cc2)cs1	-6%	11%	1	11%	7%
Fc1ccccc1-c1cc2ncccc2cn1	?	8%	19	1%	?
CCOC(=O)Cc1csc(NC(=O)c2sc3nc4ccc(C)cc4cc3c2N)n1	5%	13%	0	16%	0%
CNCC/C=C1/c2ccccc2CSc2ccccc21	?	?	0	16µM*	?
O=C(NCCN1CCOCC1)c1cnn(-c2nccc(-c3ccccc3F)n2)c1C1CC1	-10%	.	.	.	7%[9.04 µM]
COc1cccc(/C=C/c2onc(C)c2S(=O)(=O)N2CCC(C(=O)NC3CCCCCC3)CC2)c1	6%	20%	0	23%	-13%
CC(Oc1cccc(Br)c1)C(=O)NNC(=O)CCNC(=O)c1ccccc1Cl (centres undefined)	1%	-1%	-4	-3%	2%
Cc1cc(N)n(-c2nc(-c3cccnc3)nc3ccccc23)n1	18µM*	-11%	?	-4%	26µM*
Cc1nn(-c2ccccc2)c2nc(=O)n(-c3ccccc3)cc12	7.3µM*	?	-7	-1%	8.2µM*
CC(=O)Nc1ccc(NC(=O)COC(=O)c2c(C)nn(-c3ccccc3)c2C)cc1	?	-1%	-2	-3%	?
COc1ccc(N2CCN(C(=O)c3ccc(Cl)c(S(=O)(=O)N4CCOCC4)c3)CC2)cc1	?	4%	-3	4%	-26%
CCOc1ccccc1NC(=O)N1CCc2cc(S(=O)(=O)N3CCC(C)CC3)ccc21	-19%	.	.	.	-8%
Nn1c(SCc2ccccc2)nc2c(cnn2-c2ccccc2)c1=O	-18%	-7%	?	0%	?
COc1ccc(OC)c(Nc2nc(N)nc(CCl)n2)c1	18µM*	16µM*	-102*	?	12µM*
COc1ccc(/C=C/C(=O)Nc2cccc(S(=O)(=O)N3CCCC3)c2)cc1OC	21µM*	-21%	-27	-5%	?
Cc1cc(C)cc(N(C(=O)c2nsc(Cl)c2Cl)C(C(=O)NC2CCCC2)c2ccc(O)cc2)c1 (centres undefined)	?	?	-80*	-18%	-80%
CCCCCCCCCC[n+]1ccc(/C=C/c2c[nH]c3ccccc23)c2ccccc21	2µM*	.	.	.	1.6µM*
COc1ccc(Nc2nnc(SCC(=O)NC(=O)Nc3ccc4c(c3)OCCO4)s2)cc1	16µM*	6%	71	10%	?
COC(=O)c1ccc2nc(-c3ccc(F)cc3)c(Cc3ccccc3)n2c1	23µM*	-1%	1	8%	16µM*
O=C(Oc1ccccc1)N1CCC[C@@]2(CCN(c3ncccn3)C2)C1	0%	.	.	.	14%
CCCCC1CCC(C(=O)N(CCOC)c2c(N)n(CC(C)C)c(=O)[nH]c2=O)CC1 (centres undefined)	?	4%	-2	8%	9%
CCC(=O)N1CCC1(C)C(=O)Nc1cccc2c1CCCC2 (centres undefined)	-9%	-1%	12	26%	-18%
SMILES	DT40 TDP1 no CPT	HT1080 IDH1KD tx	IL-1B inflam inh	HT1080NT lethal	TDP1 cell CPT
O=C(N/N=C/c1ccc(-c2cccc([N+](=O)[O-])c2)o1)c1cccs1	-25%	8%	35	-5%	22%
O=C(Cn1sc2ccccc2c1=O)Nc1ccc(Cl)cc1	2.6µM*	-21%	-105*	?	5.2µM*
Fc1ccc(-c2nc3ccc(Br)cn3c2Cc2ccccc2)cc1	?	-4%	28	-1%	?
CNc1nc(-c2ccccc2)[n+](-c2ccc(C)cc2)s1	5.2µM*	1%	-79*	-9%	3.3µM*
CCOc1ccc2nc(NC(=O)C3(C)CC3(Br)Br)sc2c1 (centres undefined)	23µM*	-15%	-16	1%	16µM*
Cc1cc(NC(=O)CSc2nc3c(C)ccc(C)c3cc2C#N)no1	-19%	-7%	12	-4%	?
O=C(CSc1ccc(Br)cc1)NCC(c1ccco1)N1CCCCC1 (centres undefined)	?	0%	-20	-2%	?
CCOCN(C(=O)Cn1cnc2ccccc21)c1c(C)cccc1CC	23µM*	-10%	24	-11%	21µM*
CC(C)(C)OC(=O)N1CCC(c2c(C(=O)N3CCCCC3)cnn2-c2cccc(F)c2)CC1	-6%	.	.	.	4%
CCOc1ccc(CNS(=O)(=O)c2ccc(-c3coc(C)n3)cc2)cc1OC	15µM*	.	.	.	7.3µM*
CC1CC(C)CN(S(=O)(=O)N2CCCC(C(=O)NC(C)c3ccccc3)C2)C1 (centres undefined)	?	0%	32	-2%	?
Cc1sc(NC(=O)c2ccco2)c(C(c2cccnc2)N2CCN(CCO)CC2)c1C (centres undefined)	0%	0%	-12	-6%	-29%
CC(=O)C1CCC2C3CCC4=CC(=O)C=CC4(C)C3CCC12C (centres undefined)	12µM*	-14%	-8	-12%	21µM*
Cc1ccc(S(=O)(=O)NCCC(=O)NCCc2ccc(S(N)(=O)=O)cc2)cc1C	-23%	0%	-2	-5%	3.3µM*
O=C(CNc1ccc(F)cc1)N/N=C1\CCCc2ccccc21	?	-9%	-18	0%	3%
CCOc1ccc2c(c1)C(=NNC(=O)c1ccncc1)c1cc(OCC)ccc1-2	5.2µM*	-10%	64	2%	3.7µM*
